# Hits are enriched below; roughly 2.2% of the tested compounds scored in any of these assays.
# IEC-6 tox-1: IEC-6 cytotoxicity, counter-screen for KLF5 inhibitors. luminescence viability. 0.78% of 290,000 active. AID 1825. inhibition, % at 5 µM;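 also: 0% = plate median of test compound wells and 100% = cytotoxic reference compound wells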
# BaF3 parental: parental Ba/F3 viability inhibition as JAK2V617F counter-screen; CellTiter-Glo ATP luminescence; inhibition, % at 5.6 µM; 1.1% of 220,000 active; AID 1486;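 active = inhibition above a per-campaign cutoff, the mean inhibition of all tested compounds plus 3 SD, cut at about 27% in these data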;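 also: 0% = DMSO wells and 100% = JAK Inhibitor I control wells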
# Ba/F3 V617F tox: reduce viability of Ba/F3 cells dependent on JAK2V617F; inhibition, % at 5.6 µM; 1.1% of 220,000 active; Ba/F3 EpoR-JAK2V617F viability, ATP luminescence;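 active = inhibition above the campaign mean plus 3 SD over all tested compounds, cut at about 24% in these data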;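 also: cytokine-independent growth of Ba/F3 cells driven by EpoR plus mutant JAK2; 0% = DMSO-treated cells and 100% = JAK inhibitor I control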
# KLF5 inh: kruppel-like factor 5 inhibition. inhibition, % at 5 µM. DLD-1 KLF5 promoter-luciferase reporter, luminescence. 0.23% of 290,000 active. AID 1700;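 active = inhibition above a per-plate limit of that plate's mean compound inhibition plus 3 SD, cut at about 60% in these data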;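 also: 0% = DMSO wells and 100% = LY294002 at 200 µM; higher means less KLF5 promoter-driven luciferase light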
# aSyn UTR inh: 5' untranslated region of α-synuclein, MLPCN primary screen. alpha-synuclein 5'UTR reporter, inhibitor activity. inhibition, % (tested at 7.5 µM). 0.82% of 300,000 active; in the data active = inhibition above about 60%;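 also: H4 neuroglioblastoma cells stably carrying SNCA 5'UTR luciferase fusion; 0% = DMSO wells and 100% = positive control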
# APP transl inh: APP translation inhibition; SH-SY5Y APP 5'UTR-luciferase reporter, luminescence; inhibition, % at 2 µM; 0.82% of 190,000 active;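 active = inhibition above a set limit, derived from the sample mean plus 3 SD, cut at about 45% in these data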
# KLF5 inh confirm: KLF5 inhibition, confirmation assay. shares compounds with KLF5 inh. inhibition, % at 4 µM. 79% of 610 active. DLD-1 KLF5 promoter firefly luciferase reporter, luminescence;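 active = inhibition above a set limit taken from the earlier primary screen, cut at about 63% in these data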;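 also: 0% = DMSO wells and 100% = LY294002 at 200 µM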
# IEC-6 tox-2: counter-screen for KLF5 inhibitors: cytotoxicity in rat IEC-6 cells; shares compounds with KLF5 inh; IEC-6 rat intestinal cells, viability luminescence; inhibition, % at 4 µM; 56% of 610 active; in the data active = inhibition above about 23%;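 also: cells exposed to compounds for 48 hours before viability read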
# IEC-6 tox confirm: IEC-6 cytotoxicity, confirmation assay; shares compounds with IEC-6 tox-1; IEC-6 rat intestinal epithelial viability, luminescence; 63% of 1,900 active; inhibition, % at 5 µM; AID 1907;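 also: 0% = vehicle and 100% = reference cytotoxic drug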
# * = called active by the depositor; ? = inconclusive; nt = no result shown. Rule as the data show it, unless noted: active = inhibition above about 22%; inactive = the rest.
SMILES,IEC-6 tox-1,BaF3 parental,Ba/F3 V617F tox,KLF5 inh,aSyn UTR inh,APP transl inh,KLF5 inh confirm,IEC-6 tox-2,IEC-6 tox confirm
CCOc1ccc(-c2cc(C(=O)N3CCN(C)CC3)c3ccccc3n2)cc1,-2,7,1,-54,-136,-37,nt,nt,nt
COc1ccc(CN=C(N)N=C(N)N)cc1Cl,0,22,4,-21,-2,-15,nt,nt,nt
N#Cc1ccc(OCC(=O)NCC(c2cccs2)N2CCOCC2)cc1 (stereo unspecified),4,nt,nt,-6,5,nt,nt,nt,nt
COc1ccc2[nH]c(C(=O)N/N=C/c3ccc(OC)c(O)c3)cc2c1,30*,nt,nt,65*,-31,nt,69*,2,10
COc1cc2c(cc1OC)C(C)N(C(=O)Nc1cc(C)cc(C)c1)CC2 (stereo unspecified),76*,nt,nt,63*,-38,nt,80*,55*,55*
COc1cc2c(cc1OC)C(C)N(C(=O)c1cc(C)on1)CC2 (stereo unspecified),85*,nt,nt,74*,97*,nt,89*,54*,55*
COc1ccc(N/C=C/C(=O)c2cc(OC)c(OC)c(OC)c2)cc1,81*,nt,nt,68*,?,nt,73*,57*,59*
COc1ccc(OC)c(C2=Nn3c(nnc3-c3cc(OC)c(OC)c(OC)c3)SC2)c1,1,8,3,-1,28,3,nt,nt,nt
CC(=O)NC(c1cccc([N+](=O)[O-])c1)c1ccc2cccnc2c1O (stereo unspecified),94*,nt,nt,62*,123*,nt,96*,80*,77*
CCOc1cc(C#N)c(NC(=O)c2cccnc2)cc1OCC,82*,77*,84*,73*,41,89*,79*,50*,56*
COc1cccc(N2CCN(C(=O)c3ccc(CS(=O)c4ccccc4C)o3)CC2)c1 (stereo unspecified),78*,nt,nt,68*,108*,nt,75*,64*,58*
FCCCOc1ccc(-c2nccc(-c3ccccn3)n2)cc1,10,nt,nt,-42,-63,nt,nt,nt,nt
Cc1ccc(S(=O)(=O)N2CCCC2CNC(=O)c2ccc(F)c(F)c2)cc1 (stereo unspecified),nt,nt,nt,nt,15,nt,nt,nt,nt
O=C(Nc1ccc(S(=O)(=O)N2CCOCC2)cc1)c1ccc([N+](=O)[O-])o1,67*,66*,68*,99*,-120,nt,5,8,11
CCN(CC)CCNC(=O)c1ccc2c(c1NCCO)C(=O)c1ccccc1C2=O,100*,102*,96*,107*,96*,nt,89*,102*,102*
C=CCN1C(=O)/C(=C\C=C2\N(C)c3ccccc3C2(C)C)SC1=S,6,0,-1,-1,-3,-6,nt,nt,nt
CC(C)(C)Sc1ccccc1S(=O)(=O)C(C)(C)C,-4,-5,-1,-27,0,nt,nt,nt,nt
N[C@H]1CONC1=O,nt,nt,nt,nt,-19,nt,nt,nt,nt
CCCC(=O)NC(c1ccc(OC)cc1)c1ccc2cccnc2c1O (stereo unspecified),38*,66*,54*,90*,129*,82*,96*,92*,nt
O=C(CSc1nnc(-c2ccccc2)o1)Nc1ccccc1F,29*,32*,26*,72*,74*,-108,-55,-6,-4
CC(C)C(=O)NC(c1ccco1)c1ccc2cccnc2c1O (stereo unspecified),13,60*,51*,67*,63*,84*,96*,40*,nt
CN(CC(=O)Nc1cccc(F)c1)C(=O)c1cccnc1Sc1ccc(Cl)cc1,nt,nt,nt,nt,17,nt,nt,nt,nt
O=C(Nc1ccccc1F)c1ccc(CNS(=O)(=O)c2cccc(C(F)(F)F)c2)cc1,-1,1,-1,3,-15,2,nt,nt,nt
Cc1cc(C(=O)N/N=C/c2c(C)[nH]n(-c3ccccc3)c2=O)n[nH]1,1,nt,nt,-37,21,nt,nt,nt,nt
CCc1ccc(NC(=O)c2cnn3ccccc23)cc1,7,5,2,87*,78*,-135,82*,3,nt
SMILES,IEC-6 tox-1,BaF3 parental,Ba/F3 V617F tox,KLF5 inh,aSyn UTR inh,APP transl inh,KLF5 inh confirm,IEC-6 tox-2,IEC-6 tox confirm
CCCC(=O)NC(c1ccc(N(C)C)cc1)c1ccc2cccnc2c1O (stereo unspecified),63*,nt,nt,82*,62,nt,88*,76*,81*
O=C1CC(c2ccccc2)c2cccc(F)c21 (stereo unspecified),-1,nt,nt,3,0,nt,nt,nt,nt
CC1(C)CC(=O)C2=C(C1)OC(N)=C(C#N)C21C(=O)N(CN2CCOCC2)c2ccccc21 (stereo unspecified),-2,0,-4,-16,-11,-8,nt,nt,nt
COc1ccc2[nH]c3c(C)c4ccncc4c(C)c3c2c1,74*,60*,65*,75*,109*,nt,77*,59*,58*
CCN(CC)c1ccc(NC(=O)c2cc(OC)cc(OC)c2)c(C)c1,78*,78*,78*,75*,-23,92*,79*,60*,60*
Cn1c2ccccc2c2cc(C(=O)N3CCOCC3)sc21,15,6,4,66*,-11,-5,44,17,nt
Cc1nn(C(C)(C)C)c(C)c1/C=N/OC(=O)Nc1ccc(Cl)cc1,-3,0,4,98*,94*,nt,105*,-1,nt
CCOC(=O)COc1cccc2c(=O)n(CC(=O)NCc3ccccc3)ccc12,23*,68*,73*,81*,?,nt,80*,30*,46*
COc1cc2c(c(OC)c1OC)-c1ccc(OC)c(=O)cc1[C@@H](N(C)CC#CCO)CC2,93*,nt,nt,81*,87*,nt,92*,75*,74*
Cc1ccc(-c2nnc(SCC(=O)Nc3ccccc3F)o2)cc1,28*,21,15,100*,92*,36,66*,5,17
CCS(=O)(=O)CCSc1nc2ccccc2s1,5,3,1,5,-7,2,nt,nt,nt
CCS(=O)(=O)c1ncc(Cl)c(C(=O)Nc2ccc(S(=O)(=O)N(C)c3ccccc3)cc2)n1,101*,nt,nt,85*,78*,nt,4,6,28*
Cc1ccc(Nc2cc(C(=O)NCCCN3CCOCC3)c3ccccc3n2)cc1C,7,nt,nt,-50,-48,nt,nt,nt,nt
O=C(c1sc(N2CCOCC2)nc1-c1ccccc1)N1CCCCC1,8,11,8,-7,24,23,nt,nt,nt
